The record followed here is PubChem BioAssay (Tox21).

Records with an inconclusive call do not appear. Calls of active or inactive are those of the source. Calls follow the shape of the dose curve; as a rule, active = well fitted activation curve with a large enough effect in the signal ratio in the repeat runs (not every such curve was filed as active); inconclusive = weak or mixed curves, or effect the other way; inactive = flat fitted curve, though single readings scatter; the % refers to the signal ratio.
% is scaled to controls: 0 for no effect and ±100 for the full control effect.

Bile acid receptor (Homo sapiens), sequence (Q96RI1 whole entry, looked up): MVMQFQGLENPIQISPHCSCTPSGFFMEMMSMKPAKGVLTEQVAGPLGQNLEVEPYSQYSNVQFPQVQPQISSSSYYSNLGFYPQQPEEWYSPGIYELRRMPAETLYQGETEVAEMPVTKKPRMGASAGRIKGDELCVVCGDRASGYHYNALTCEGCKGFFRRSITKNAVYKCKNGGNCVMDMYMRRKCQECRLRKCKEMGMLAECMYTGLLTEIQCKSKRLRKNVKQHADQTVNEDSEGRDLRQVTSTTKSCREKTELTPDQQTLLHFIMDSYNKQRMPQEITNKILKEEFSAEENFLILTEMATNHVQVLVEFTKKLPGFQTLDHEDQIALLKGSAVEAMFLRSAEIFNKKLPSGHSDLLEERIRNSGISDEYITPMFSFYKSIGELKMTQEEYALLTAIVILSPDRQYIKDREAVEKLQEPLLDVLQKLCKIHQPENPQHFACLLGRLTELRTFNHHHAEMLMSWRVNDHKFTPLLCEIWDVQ

The experiment has as its target Bile acid receptor (Homo sapiens) (UniProt Q96RI1). Kind of experiment: qHTS assay to identify small molecule agonists of the farnesoid-X-receptor (FXR) signaling pathway (AID 743220). The conditions noted are these: HEK293T FXR-UAS-bla, beta-lactamase FRET ratio, 16 h; series mostly up to 62.6 µM; activation: at the top concentration. The text has this:
National Center for Advancing Translational Sciences [NCATS]
NIH Chemical Genomics Center [NCGC]
U.S. Environmental Protection Agency [EPA]
National Institutes of Environmental Health Sciences [NIEHS]
National Toxicology Program [NTP]
U.S. Food and Drug Administration [FDA]
The farnesoid-X-receptor (FXR), a nuclear hormone receptor, is highly expressed in liver, intestine, kidney and adrenal cortex. Natural ligands of FXR are the bile acids (Cholic acid, Chenodeoxy cholic acid etc). FXR is an important regulator of diverse metabolic pathways, including the bile acid homeostasis, lipid and glucose metabolisms. FXR regulates the expression of target genes by binding either as a monomer or as a heterodimer with the retinoid X receptor (RXR). Numerous studies have reported that FXR exerts protective function during cholestasis, diabetes, liver regeneration, and cancer. To identify compounds that activate FXR signaling, GeneBLAzer FXR-UAS-bla HEK 293T cell line (Invitrogen, Carlsbad, CA) containing a beta-lactamase reporter gene under the control of a UAS response element was used to screen the Tox21 10K compound library.
Tox21 Assay Protocol Summary:
FXR-bla cells were dispensed at 5000 cells/5uL/well in 1536-well black wall/clear bottom plates using a Multidrop Combi (Thermo Fisher Scientific, Waltham, MA) dispenser. After the assay plates were incubated at 37C and 5% CO2 for 5 h, 23 nL of compounds dissolved in DMSO, positive controls or DMSO only was transferred to the assay plate by a Pintool station (Kalypsys, San Diego, CA). The assay plates were incubated at 37C for 16 h. After 1 uL of LiveBLAzerTM B/G FRET substrate was added using a Bioraptr Flying Reagent Dispenser (FRD) workstation (Beckman Coulter, Indianapolis, IN), the plates were incubated at room temperature for 2 h, and fluorescence intensity was measured by an Envision plate reader (PerkinElmer, Shelton, CT).
On the technique in general: Quantitative high-throughput screening tests each substance at several concentrations.
`CCO/N=C(\CC)C1=C(O)CC(c2c(C)cc(C)cc2C)CC1=O` (stereo not given): the “activation” value is 3.63% [at 81.1 µM] (inactive).

`ClC(Cl)C(Cl)(Cl)Cl`: the “activation” value is -1.92% (inactive).

As to `ClC1(Cl)C2(Cl)C3(Cl)C4(Cl)C(Cl)(Cl)C5(Cl)C3(Cl)C1(Cl)C5(Cl)C24Cl` (stereo not given), the “activation” value was -1.72% (inactive).

For the compound `CN1CCc2cc(Cl)c(O)cc2[C@H]2c3ccccc3CC[C@@H]21`, the “activation” value is 0.675% (inactive).

Regarding `C=CCBr`, the “activation” value was -0.519% [at 81.1 µM] (inactive).

With `N#Cc1ccc(N(CC(N)=O)CC(F)(F)F)cc1C(F)(F)F`, the “activation” value was 0.285% (inactive).

With `[O]=[Cr][O][Cr]=[O]`, the “activation” value was -2.33% [at 81.1 µM] (inactive).

Take `CCNS(=O)(=O)C(F)(F)C(F)(F)C(F)(F)C(F)(F)C(F)(F)C(F)(F)C(F)(F)C(F)(F)F`: the “activation” value was 2.91% (inactive).

Turning to `O.O.O.O=C([O-])[C@H]([O-])[C@@H]([O-])C(=O)[O-].O=C([O-])[C@H]([O-])[C@@H]([O-])C(=O)[O-].[K+].[K+].[Sb+3].[Sb+3]`, the “activation” value was -1.3% [at 81.1 µM] (inactive).

For `S=C=Nc1ccccc1`, the “activation” value was -0.154% [at 81.1 µM] (inactive).

On to `Cc1c([N+](=O)[O-])cc2c(c1[N+](=O)[O-])C(C)(C)CC2(C)C`, for which the “activation” value is -0.285% (inactive).

For `O=c1[nH]c(Cl)c(Cl)cc1Cl`, the “activation” value was -0.669% (inactive).

As for `CC[N+]1(CC)CCC(OC(=O)C(O)(c2ccccc2)c2ccccc2)C1` (stereo not given), the “activation” value was 3.38% (inactive).

Regarding `CC(C)[C@@H](Nc1ccc(C(F)(F)F)cc1Cl)C(=O)OC(C#N)c1cccc(Oc2ccccc2)c1` (stereo not given in full), the “activation” value is 6.6% (inactive).

With `COC(=O)c1ccccc1S(=O)(=O)NC(=O)Nc1nc(C)nc(OC)n1`, the “activation” value is 0.183% (inactive).

Regarding `OCC(Br)CBr` (stereo not given), the “activation” value was -3.1% [at 81.1 µM] (inactive).

For `CCC(OC(C)=O)C(CC(C)NC)(c1ccccc1)c1ccccc1` (stereo not given), the “activation” value was -5.5% [at 81.1 µM] (inactive).

For the compound `CC(Cc1ccc(O)cc1)NCC(O)c1cc(O)cc(O)c1` (stereo not given), the “activation” value is -0.978% (inactive).

Take `CCOP(=S)(NC(C)C)Oc1ccccc1C(=O)OC(C)C` (stereo not given): the “activation” value is -0.826% (inactive).

`O=c1c2ccccc2c(=O)c2c1cc(Cl)c1[nH]c3c([nH]c12)c(Cl)cc1c(=O)c2ccccc2c(=O)c13`: the “activation” value was 1.42% (inactive).

Take `Cc1ccn2nc(S(=O)(=O)Nc3c(F)cccc3F)nc2n1`: the “activation” value was 0.105% (inactive).

Turning to `CCCCCCCCCCCCCCn1cc[n+](C)c1`, the “activation” value was 0.879% (inactive).

`ClCBr`: the “activation” value was 0.0823% [at 81.1 µM] (inactive).

Regarding `C[C@]12Cc3cn[nH]c3C[C@@H]1CC[C@@H]1[C@@H]2CC[C@@]2(C)[C@H]1CC[C@]2(C)O`, the “activation” value is -0.649% (inactive).

As for `Cc1cnc2c(C(=O)O)c(Cl)ccc2c1`, the “activation” value was 0.406% (inactive).

Turning to `Oc1cc(Cl)c(Cl)c(Cl)c1Cl`, the “activation” value is -5.14% (inactive).

For `O=C(O)CCCCCCNC1c2ccccc2CCc2ccccc21`, the “activation” value was 0.688% (inactive).

With `COC(=O)/C=C(\C)OP(=O)(OC)OC`, the “activation” value is 6.58% (inactive).

`Cc1cc2c3c(c1)C(c1ccccc1)=N[C@@H](NC(=O)c1ccncc1)C(=O)N3CC2`: the “activation” value was 0.533% (inactive).

Turning to `C=Cc1cccc(CCl)c1`, the “activation” value was 0.981% [at 81.1 µM] (inactive).

`CCOC(=O)CCN(SN(C)C(=O)Oc1cccc2c1OC(C)(C)C2)C(C)C`: the “activation” value was 0.433% (inactive).

As for `COC(=O)c1cc(Oc2ccc(Cl)cc2Cl)ccc1[N+](=O)[O-]`, the “activation” value is 0.756% (inactive).

Consider `Cc1ccc(C)c2ccccc12`, for which the “activation” value was -0.171% (inactive).

For the compound `CCCCc1ccccc1`, the “activation” value was 1.08% (inactive).

For the compound `CC(Cc1ccccc1)N(C)Cc1ccco1` (stereo not given), the “activation” value is 1.08% (inactive).

Turning to `O=[N+]([O-])c1cccc2cccc([N+](=O)[O-])c12`, the “activation” value was -0.46% [at 81.1 µM] (inactive).

With `CCN(CC)CCc1c[nH]c2ccccc12`, the “activation” value was -1.31% [at 81.1 µM] (inactive).

Turning to `CC(C)Br`, the “activation” value is 0.209% (inactive).

As to `CCOP(=S)(OCC)Oc1cc(C)nc(N(CC)CC)n1`, the “activation” value was -0.78% (inactive).

Take `O=S1(=O)OCC2C(CO1)C1(Cl)C(Cl)=C(Cl)C2(Cl)C1(Cl)Cl` (stereo not given): the “activation” value is -2.58% (inactive).
